A short description of assay [1]: qHTS RealTime-Glo MT Cell Viability Assay in HEK293 cells - 24 hour (AID 1224886). Further: top concentration of the series differs between compounds; nearly all actives have a fitted effect of over 50% in size. In a few lines:
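HEK293 cells were seeded at 600 cells/well together with NanoLuc luciferase and cell-permeant prosubstrate, preincubated 5 h at 37 C/5% CO2, then given compound in DMSO by pintool. Luminescence from viable-cell prosubstrate reduction was read repeatedly over 40 h.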
(In general: Quantitative high-throughput screening tests each substance at several concentrations.)

A short description of assay [2]: qHTS RealTime-Glo MT Cell Viability Assay in HEK293 cells - 8 hour (AID 1224887). Further: top concentration of the series differs between compounds; nearly all actives have a fitted effect of over 50% in size. In a few lines: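 Real-time viability in HEK293: signal arises when living cells convert a prosubstrate for NanoLuc in the medium, so luminescence tracks viable cell number. Compound (23 nL, DMSO) added 5 h post-seeding; kinetic reads at 0–40 h, 37 C.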
The nature of assay [3]: A CellTox Green Cytotoxicity Assay to monitor cytotoxicity in HEK293 cells - 16 hour (AID 1224888). Further: nearly all actives have a fitted effect of over 35% in size. The method, boiled down: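 Cells (HEK293, 600/well) and dye reagent are dispensed together. After 5 h at 37 C, 23 nL compound is pinned in. Plates stay at 37 C for 40 h with fluorescence read at 0h, 8h, 16h, 24h, 32h and 40h.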
A short description of assay [4]: qHTS RealTime-Glo MT Cell Viability Assay in HepG2 cells - 0 hour (AID 1224889). Further: nearly all actives have a fitted effect of over 50% in size. In a few lines:
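HepG2 cells were seeded at 600 cells/well together with NanoLuc luciferase and a cell-permeant prosubstrate, preincubated 5 h at 37 C/5% CO2, then pin-dosed with compounds in DMSO. Nonlytic luminescence from viable cells was read at each time point.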

Assay [5] in a line: A CellTox Green Cytotoxicity Assay to monitor cytotoxicity in HepG2 cells - 8 hour (AID 1224890). Further: nearly all actives have a fitted effect of over 45% in size. In a few lines: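 Cells and non-lytic dye reagent are dispensed together (600 HepG2 cells/well) and incubated 5 h before DMSO compound transfer. Kinetic fluorescence is then recorded in the same wells during 40 h at 37 C.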
Assay [6] is described as follows: qHTS assay to identify small molecule antagonists of the estrogen receptor alpha (ER-alpha) signaling pathway using the BG1 cell line in the presence of 0.1 nM 17-beta-estradiol - cell viability counter screen (AID 1259241). Further: nearly all actives have a fitted effect of over 40% in size. The method, boiled down: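 In this screen, hormone-deprived VM7Luc4E2 cells were seeded at 4,000 per well, dosed with compound and 0.1 nM estradiol final, and incubated 22 hr at 37C and 5% CO2; fluorogenic live-cell protease signal reported viability.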

Assay [7] in a line: qHTS assay to identify small molecule antagonists of the androgen receptor (AR) signaling pathway using the MDA cell line in the presence of 0.5 nM R1881 - cell viability counter screen (AID 1259242). Further: nearly all actives have a fitted effect of over 45% in size. In a few lines:
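Steps: plate MDA-kb2 cells, rest 5 hr at 37C without CO2; pin in compounds in DMSO; add R1881 to 0.5 nM final; incubate 16 hr; add CellTiter-Fluor, 30 min; read fluorescence.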

For assay [8], the target named is Estrogen receptor (Homo sapiens) (UniProt P03372). Kind of assay: qHTS assay to identify small molecule antagonists of the estrogen receptor alpha (ER-alpha) signaling pathway using the BG1 cell line in the presence of 0.1 nM 17-beta-estradiol (AID 1259244). Further: nearly all actives have a fitted effect of over 50% in size. The method, boiled down:
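Antagonist mode: compounds in DMSO are pinned onto VM7Luc4E2 reporter cells, 0.1 nM final 17beta-estradiol is added, and after 22 h at 37C luciferase luminescence is measured with ONE-Glo.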

A short description of assay [9]: qHTS assay to identify small molecule HDAC inhibitors (AID 1259364). Further: potency means the concentration at half of the fitted maximal effect.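 Further: wild-type HCT-116 cells with endogenous class I/II HDAC activity; nearly all actives have a fitted effect of over 45% in size.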 The method, boiled down:
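Cells (HCT-116, wild type) are seeded at 1,500 per well, incubated overnight, treated with compound in DMSO for 2 hr, then developed with HDAC-Glo I/II reagent for 30 min at room temperature.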

The nature of assay [10]: qHTS assay to identify small molecule agonists of the sonic hedgehog signaling (Shh) pathway - cell viability counter screen (AID 1259366). Further: nearly all actives have a fitted effect of over 50% in size. The method, boiled down: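 In quantitative high-throughput format, 3T3 Gli1-Luc cells were exposed to compounds for 24hr and multiplexed for viability using CellTiter-Fluor, incubated 1hr at 37C before the fluorescence read.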
Assay [11] can be described thus: qHTS assay to identify small molecule antagonists of the sonic hedgehog signaling (Shh) pathway - cell viability counter screen (AID 1259367). Further: nearly all actives have a fitted effect of over 55% in size. In a few lines: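 Conditioned medium drove Shh signaling in 3T3 Gli1-Luc cells exposed to compounds at 37C and 5% CO2. Viability was determined from CellTiter-Fluor fluorescence, with reagent incubated 1 hr after 23 hr of treatment.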

Assay [12] is described as follows: qHTS assay to identify small molecule agonists of the sonic hedgehog signaling (Shh) pathway (AID 1259368; calls by dose curve;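 further: NIH/3T3-derived 3T3Gli1-Luc cells carrying a stable Gli1-driven firefly luciferase reporter; series mostly up to about 92 µM; nearly all actives have a fitted effect of over 15% in size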). In a few lines:
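Cells of a mouse NIH/3T3 clone stably expressing luciferase under the Gli1 transcriptional response element are exposed to test chemicals for 24 hr at 37 C. Pathway activation is detected as a rise in luminescence.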

A short description of assay [13]: qHTS assay to identify small molecule antagonists of the sonic hedgehog signaling (Shh) pathway (AID 1259369; calls by dose curve; further: nearly all actives have a fitted effect of over 45% in size). In a few lines:
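Cells are plated and held 4hr at 37 C, compounds (DMSO) are pinned in, conditioned medium is added to stimulate the pathway, and after 24hr luciferase reagent is added for 30min before luminescence is read.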

Assay [14] addresses Estrogen receptor beta (Homo sapiens) (UniProt Q92731). Kind of assay: qHTS assay to identify small molecule antagonists of the estrogen receptor beta (ER-beta) signaling pathway (AID 1259378; active means well fitted inhibition curve with a large enough effect in the signal ratio in the repeat runs, not every such curve was filed as active; the % refers to the signal ratio). In a few lines:
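ER-beta-UAS-bla HEK293T (GripTite) cells in 2% charcoal-stripped FBS medium were preincubated 6 hr at 37C, dosed with compound, then stimulated with 1 nM E2 (final) for 16 hr; beta-lactamase reporter read by B/G FRET fluorescence after 2 hr substrate loading.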

Assay [15] is described as follows: qHTS assay to identify small molecule agonists of the androgen receptor (AR) signaling pathway in the presence of an antagonist - cell viability counter screen (AID 1259379).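 Further: MDA-kb2 human breast cancer cells carrying an MMTV luciferase reporter; series mostly up to about 92 µM; nearly all actives have a fitted effect of over 25% in size.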 In a few lines: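 Cytotoxicity is assessed by CellTiter-Fluor in MDA-kb2 cells carrying an MMTV-driven luciferase reporter. Cells receive 3.0uM nilutamide plus compounds at 15 concentrations and incubate 16 hr at 37C without CO2 before fluorescence reading.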

Assay [16] in a line: qHTS assay to identify small molecule agonists of the estrogen receptor beta (ER-beta) signaling pathway - cell viability counter screen (AID 1259380). Further: nearly all actives have a fitted effect of over 30% in size. In a few lines:
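Cytotoxicity is measured in parallel with the reporter screen: after 16 hr compound exposure at 37C and a 2 hr LiveBLAzer step, CellTiter-Glo is added to the same ER-beta-UAS-bla HEK293T wells and luminescence read after 30 min.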

A short description of assay [17]: qHTS assay to identify small molecule HDAC inhibitors - cell viability counter screen (AID 1259365). The method, boiled down:
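Measured quantity is CellTiter-Glo luminescence from wild-type HCT-116 cells after compound incubation of 2hr at 37C, 5% CO2; reagent developed 30min at room temperature.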

Assay [18] deals with Estrogen receptor beta (Homo sapiens) (UniProt Q92731). Kind of assay: qHTS assay to identify small molecule agonists of the estrogen receptor beta (ER-beta) signaling pathway (AID 1259377; active means well fitted activation curve with a large enough effect in the signal ratio in the repeat runs, not every such curve was filed as active; the % refers to the signal ratio). In a few lines:
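Reporter cells (HEK293T, ER-beta-UAS-bla) receive compounds or DMSO after a 6 hr pre-incubation. They then incubate 16 hr at 37C/5% CO2, and fluorescence from LiveBLAzer B/G substrate is measured after 2 hours at room temperature.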

A short description of assay [19]: qHTS assay to identify small molecule phospholipidosis (PLD) inducers (AID 1259344; active means well fitted curve in the direction sought with a large enough effect; an effect the other way counts as inactive or inconclusive). In a few lines: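 After 4 h attachment on collagen I, HepG2 cells were dosed with compound alongside LipidTOX Red, kept 24 h at 37 C, fixed, and imaged for lamellar phospholipid pits.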

Our source for the Potency and outcome values is PubChem BioAssay (Tox21).

A number with no mark means an inactive call. Records with an inconclusive call do not appear. The source made the active and inactive calls. Unless noted, the call rests on the fitted dose curve; in most records, active means well fitted curve in the direction sought with a large enough effect in the repeat runs; inconclusive means weak or mixed curves; inactive means no such curve, though single readings can be large; an effect the other way counts as inactive or inconclusive.

Sequence of Estrogen receptor (Homo sapiens) (P03372 whole entry, looked up): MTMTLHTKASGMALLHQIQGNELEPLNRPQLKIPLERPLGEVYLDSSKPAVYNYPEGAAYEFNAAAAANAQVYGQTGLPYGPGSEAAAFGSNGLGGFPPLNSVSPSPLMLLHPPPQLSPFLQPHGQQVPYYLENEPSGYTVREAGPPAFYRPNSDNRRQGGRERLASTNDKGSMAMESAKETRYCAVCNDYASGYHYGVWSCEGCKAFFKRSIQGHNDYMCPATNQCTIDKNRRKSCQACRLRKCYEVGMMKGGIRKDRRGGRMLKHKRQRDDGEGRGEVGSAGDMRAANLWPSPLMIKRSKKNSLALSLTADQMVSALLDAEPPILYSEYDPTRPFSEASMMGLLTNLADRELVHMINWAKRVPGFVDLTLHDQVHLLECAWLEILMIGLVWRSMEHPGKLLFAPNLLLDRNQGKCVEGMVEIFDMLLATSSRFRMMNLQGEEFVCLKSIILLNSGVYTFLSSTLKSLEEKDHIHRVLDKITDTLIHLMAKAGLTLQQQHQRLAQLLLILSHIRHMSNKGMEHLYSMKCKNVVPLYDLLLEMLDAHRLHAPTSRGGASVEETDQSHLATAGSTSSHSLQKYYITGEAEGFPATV
Sequence of Estrogen receptor beta (Homo sapiens) (Q92731 whole entry, looked up): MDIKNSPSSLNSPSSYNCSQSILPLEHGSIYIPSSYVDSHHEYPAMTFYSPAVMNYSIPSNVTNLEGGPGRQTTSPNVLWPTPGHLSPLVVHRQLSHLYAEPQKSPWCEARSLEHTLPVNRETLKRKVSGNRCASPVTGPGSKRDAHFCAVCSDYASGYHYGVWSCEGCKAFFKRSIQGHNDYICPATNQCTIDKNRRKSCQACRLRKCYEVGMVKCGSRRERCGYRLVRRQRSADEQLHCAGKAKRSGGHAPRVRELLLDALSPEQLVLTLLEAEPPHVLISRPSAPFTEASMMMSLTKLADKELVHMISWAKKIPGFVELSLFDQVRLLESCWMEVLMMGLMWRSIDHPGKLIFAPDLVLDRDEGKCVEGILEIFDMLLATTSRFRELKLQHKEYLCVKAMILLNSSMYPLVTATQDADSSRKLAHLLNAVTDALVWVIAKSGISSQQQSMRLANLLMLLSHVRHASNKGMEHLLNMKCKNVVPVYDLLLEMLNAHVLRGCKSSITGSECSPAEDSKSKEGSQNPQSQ

Consider `C[C@H]1[C@@H](c2ccccc2)NC(=O)N1C`, for which the Potency entry in assay [1], in assay [2], in assay [3], in [4], in assay [5] and in [9] was “inactive” each time. For the same compound, the Potency result in assay [13] and in [14] was “inactive” in each case. Besides, the result in [6], in assay [7], in assay [8], in assay [10], in assay [11] and in [12] was inactive. In addition, the result in assay [15] and in assay [16] was inactive.
Turning to `COS(=O)(=O)O`, the Potency result in [1], in assay [2], in assay [3], in [4], in assay [5] and in assay [9] was “inactive” each time. Moreover, the Potency result in [13] and in assay [18] was “inactive” each time. Besides, the result in [6], in assay [7], in assay [17], in [10], in assay [11] and in assay [12] was inactive. Moreover, the result in assay [15] and in [16] was inactive.
For `CC/C(C)=N\O[Si](C)(O/N=C(\C)CC)O/N=C(\C)CC`, the Potency entry in assay [1], in assay [2], in [3], in assay [4], in [5] and in [13] was “inactive” each time. Moreover, the result in [6], in assay [7], in assay [8], in [17], in [10] and in assay [11] was inactive. The result in [12], in assay [15] and in assay [16] was inactive.
For `Cn1c(=O)c2[nH]c(Br)nc2n(C)c1=O`, the Potency result in assay [1], in assay [2], in assay [3], in [4], in [5] and in assay [13] was “inactive” each time. Further, the Potency entry in [18] and in assay [14] was “inactive” in each case. The result in assay [6], in assay [7], in [19], in assay [17], in assay [10] and in assay [11] was inactive. In addition, the result in assay [12], in [15] and in [16] was inactive.
On to `CC(C)=CCC[C@@](C)(O)[C@H]1CC=C(C)CC1`, for which the Potency entry in [1], in assay [2], in [3], in [4], in [5] and in assay [9] was “inactive” in each case. Moreover, the Potency result in [13] and in assay [14] was “inactive” in each case. For the same compound, the result in [6], in assay [7], in assay [19], in [17], in assay [10] and in assay [11] was inactive. Moreover, the compound was called inactive in assay [12], in assay [15] and in assay [16].
Regarding `C=CCCCCCCCC`, the Potency entry in [1], in assay [2], in assay [3], in assay [4], in assay [5] and in [9] was “inactive” each time. The Potency entry in assay [13] is “inactive”. The result in assay [6], in assay [7], in assay [17], in assay [10], in assay [11] and in [12] was inactive. Further, the result in assay [15] and in assay [16] was inactive.
For the compound `CN1CCOC(c2ccccc2)c2ccccc2C1` (stereo unspecified), the Potency entry in [1], in assay [2], in [3], in assay [4], in [5] and in assay [9] was “inactive” in each case. Also, the Potency result in [13] and in assay [18] was “inactive” each time. The result in assay [6], in assay [7], in [19], in assay [17], in assay [10] and in assay [11] was inactive. For the same compound, the compound was called inactive in assay [12] and in assay [15].
Take `ONc1ccccc1`: the Potency entry in [1], in assay [2], in [3], in assay [4], in assay [5] and in assay [13] was “inactive” each time. Moreover, the result in assay [6], in assay [7], in assay [8], in [10], in assay [12] and in [15] was inactive. Further, the result in [16] was inactive. Moreover, the Potency in [9] is 27 µM (active).
